In the library only some 3% were active in any assay of this set; here they are far more common.
Peg3 promoter: Peg3 promoter-driven luciferase inhibitors, primary screen, cell-based, HeLa, luciferase luminescence; hit rate 1.7% among 360,000; AID 588405, 2011; inhibition, % at 20 µM; HeLa PEG-Prom luciferase reporter, overnight;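 active = inhibition of at least 50% at 20 µM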
EBV LMP1 NFkB: EBV LMP1-driven NF-kappaB luciferase reporter inhibitors, primary screen, cell-based, luminescence, single point | LMP1-induced NF-kappaB luciferase reporter cells | inhibition, % at 12.5 µM | hit rate 0.69% among 350,000 | AID 504558, 2011; in the data active = inhibition above about 41%; inconclusive = no clear call, values can overlap the other calls;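 note: 0% = neutral control wells and 100% = reference inhibitor control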
CF NFkB block: inhibitors of PAF-induced NF-kB signaling, primary screen, cell-based, GFP fluorescence, uHTS | hit rate 0.86% among 360,000 | KKLEB NF-kB-GFP reporter, GFP fluorescence overnight | AID 588850, 2011 | inhibition, % at 5 µM;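 active = at least 50% inhibition at 5 µM, scaled per plate between neutral and stimulator controls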;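 note: PAF is a Pseudomonas aeruginosa culture filtrate used as stimulus; plate controls were PAF-stimulated DMSO wells for no effect and unstimulated DMSO wells for full effect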
HIF-2a block: HIF-2a reporter inhibitors, primary screen, luminescence, 786-0 RCC cells; 786-0 RCC cells HIF-2a reporter, luciferase luminescence, overnight; inhibition, % at 18.8 µM; hit rate 0.72% among 360,000;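 active = inhibition of the luminescence signal of 40% or more relative to plate controls, in a single-dose primary screen at 18.75 µM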
TRPM1 prom inh: inhibitors of MITF-dependent TRPM1 promoter reporter, primary screen, cell-based, SK-MEL-5, single point, luciferase; hit rate 0.83% among 330,000; inhibition, % at 12.5 µM; SK-MEL-5 TRPM1 promoter luciferase, 24 h;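 active = mean inhibition across replicates of 60% or more, whatever share of single replicates reaches that level; inconclusive = some that reach 60%, reason not given; inactive = mean inhibition across replicates below 60%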
KKLEB tox: cytotoxicity in KKLEB CF airway cells, primary screen, cytotoxicity control for CF NF-kB inhibitor project, cell-based, uHTS, fluorescence assay plates; KKLEB CF airway cells viability, ATPlite luminescence, overnight; active compounds read low; cells stimulated with P. aeruginosa culture filtrate; AID 602141, 2011; hit rate 0.36% among 360,000; activity change (cytotoxicity), % at 5 µM;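 active = corrected activity change at or below -50% at 5 µM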
Mdm2 MdmX conf: retested Mdm2-MdmX interaction blockers, confirmation, cell-based, luminescence, single concentration, set 2; shares compounds with HIF-2a block; hit rate 99% among 740; inhibition, % at 8 µM; SaOS-2 split-luciferase Mdm2/MdmX complementation;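 active = mean inhibition of the luminescence signal across two replicates at or above 26 percent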
Target sequence (O15151 whole entry, looked up): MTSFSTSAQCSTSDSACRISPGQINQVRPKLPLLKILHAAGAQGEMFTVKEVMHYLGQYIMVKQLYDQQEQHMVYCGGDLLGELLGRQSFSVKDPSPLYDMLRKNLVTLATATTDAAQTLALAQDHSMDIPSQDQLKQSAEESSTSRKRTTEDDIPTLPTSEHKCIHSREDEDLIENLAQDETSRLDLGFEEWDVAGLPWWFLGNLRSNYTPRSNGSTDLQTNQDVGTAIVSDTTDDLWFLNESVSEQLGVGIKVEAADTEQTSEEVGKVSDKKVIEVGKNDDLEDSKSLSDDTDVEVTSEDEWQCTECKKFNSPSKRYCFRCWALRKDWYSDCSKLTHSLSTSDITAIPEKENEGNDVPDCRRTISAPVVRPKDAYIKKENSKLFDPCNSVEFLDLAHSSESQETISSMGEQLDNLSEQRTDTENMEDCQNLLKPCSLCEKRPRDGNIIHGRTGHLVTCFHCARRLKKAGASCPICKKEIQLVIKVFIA
Target sequence (Q00987 whole entry, looked up): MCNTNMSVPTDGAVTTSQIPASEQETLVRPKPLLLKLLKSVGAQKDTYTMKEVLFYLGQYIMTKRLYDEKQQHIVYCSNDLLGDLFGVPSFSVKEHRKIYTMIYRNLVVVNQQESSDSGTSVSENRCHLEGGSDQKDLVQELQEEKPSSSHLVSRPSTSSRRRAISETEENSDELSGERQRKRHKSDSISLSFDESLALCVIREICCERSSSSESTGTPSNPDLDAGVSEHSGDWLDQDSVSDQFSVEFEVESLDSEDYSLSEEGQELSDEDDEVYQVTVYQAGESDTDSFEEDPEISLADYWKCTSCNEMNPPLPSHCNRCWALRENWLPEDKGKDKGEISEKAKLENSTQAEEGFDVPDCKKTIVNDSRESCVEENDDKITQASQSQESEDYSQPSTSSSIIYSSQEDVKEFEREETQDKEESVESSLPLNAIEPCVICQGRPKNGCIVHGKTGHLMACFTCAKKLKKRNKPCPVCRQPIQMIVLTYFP
HIF-2a inh conf: HIF-2a reporter inhibitor retest, confirmation, luminescence, 786-0 RCC cells; shares compounds with HIF-2a block; HIF-2a luciferase reporter luminescence, overnight; inhibition, % at 18.8 µM; hit rate 56% among 1,800;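 active = mean inhibition across four replicates of at least 40 percent at the single tested concentration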
HIF-1a counter: HIF-1a luciferase reporter signal reduction – MiaPaCa-2 cells, single concentration, counter-screen for HIF-2a inhibitor project, confirmation | inhibition, % at 18.8 µM | hit rate 72% among 1,800 | shares compounds with HIF-2a block | MiaPaCa-2 HIF-1a luciferase reporter, desferoxamine, overnight;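 active = mean inhibition of the reporter signal across four replicates at the single tested dose of 50% or more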
* marks the source's active call; other numbers are inactive results; ? = inconclusive; · = not tested or not shown.

SMILES	Peg3 promoter	EBV LMP1 NFkB	CF NFkB block	HIF-2a block	TRPM1 prom inh	KKLEB tox	HIF-2a inh conf	HIF-1a counter	others
CC(=O)Nc1ccc(-c2ccnc3c2CC(C)(C(=O)Nc2ccc(Cl)cc2)O3)cc1 (configuration not stated)	24	·	-41	22	·	2	·	·
CCOc1ccc(-c2noc(CCC(=O)O)n2)cc1	-15	-1	-5	75*	68*	-13	81*	69*
CCOC(=O)Cc1csc(NC(=S)NC(=O)c2ccc(F)cc2)n1	1	25	-12	86*	10	-8	89*	59*
Oc1cc(OCc2ccccc2)ccc1-c1[nH]ncc1-c1ccccc1	18	-8	-5	57*	4	4	-12	13
CC(C)[C@H](NS(=O)(=O)c1ccccc1)C(=O)OCC(=O)N1N=C(c2ccc(Cl)cc2)CC1c1ccco1 (some centres not stated)	5	11	20	50*	-3	-1	-3	89*
CCOc1cc(/C=N/Nc2cccc(C(=O)O)c2)ccc1OC(=O)c1ccccc1	65*	59*	-13	87*	91*	10	90*	-33
Cc1ccc(S(=O)(=O)N2CCOCC2)cc1NC(=O)COC(=O)CNC(=O)c1ccccc1	7	9	-6	10	-1	9	·	·
Cc1cc(O)c(C(C[N+](=O)[O-])c2ccc(Cl)cc2)c(=O)o1 (configuration not stated)	11	-2	-5	5	-2	11	·	·
Cc1ccc(S(=O)(=O)NCCC2=CCCCC2)cc1	-12	1	8	-6	-4	8	·	·
CS(=O)(=O)c1ccc(Sc2nc3ccccc3[nH]2)c([N+](=O)[O-])c1	-4	-6	11	24	7	5	·	·
Cc1cccc(Cn2ncc(Cl)c(Cl)c2=O)c1	44	-2	23	13	28	11	·	·	Mdm2 MdmX conf=103*
CCCCN(CC)Cc1ccc(CNC(=S)Nc2ccc(C)cc2Cl)o1	-10	9	3	84*	15	-8	60*	60*
CN(C)c1ccc(C(=O)N/N=C/c2cc(Br)cc(Br)c2O)cc1	59*	·	16	3	·	4	·	·	Mdm2 MdmX conf=89*
O=C(NCc1cccnc1)/C(=C/c1ccc(-c2cccc(C(F)(F)F)c2)o1)NC(=O)c1ccccc1	25	-1	-6	17	6	-5	·	·
N=c1nc(SCCC(=O)O)ss1	6	7	-8	69*	17	1	73*	46
C/C=C/c1cccc(-c2nc(C(=O)NC3CCC3)cc3c2[C@@H](CCO)N(S(=O)C(C)(C)C)C3)c1 (some centres not stated)	14	·	-16	8	·	8	·	·
COc1ccc(NS(=O)(=O)c2cccs2)cc1S(=O)(=O)N1CCOCC1	13	-3	-6	2	10	0	·	·
C#CC(=O)N(c1cc(OC)ccc1OC)C(C(=O)NC1CCCC1)c1cccs1 (configuration not stated)	107*	73*	97*	92*	·	-97*	99*	105*	Mdm2 MdmX conf=103*
CS(=O)(=O)c1cc(N2CCOCC2)ccc1CNC[C@H]1O[C@@H](n2cnc3c(=O)[nH]c(N)nc32)[C@H](O)[C@@H]1O	-7	·	-8	2	·	-11	·	·
Cc1cc(C)cc(Cn2cc(CN3CC(N4CCN(CCO)CC4)CS3(=O)=O)nn2)c1 (configuration not stated)	·	·	·	2	·	·	·	·
Cc1ccc(S(=O)(=O)/C=C2\OCc3ccccc32)cc1	·	·	·	6	·	·	·	·
Cc1cc(C(O)c2ncc(-c3ccc(Oc4ccccc4)cc3)[nH]2)ccc1F (configuration not stated)	24	·	1	-10	·	2	·	·
N#C/C(=C\c1ccc(Cl)c([N+](=O)[O-])c1)c1ccccn1	93*	0	-4	43*	1	-2	-19	95*
COc1ccc(-n2nnnc2S(=O)(=O)CC(=O)N2CCCCC2)cc1	103*	61*	83*	90*	74*	-54*	18	-5
Cn1nc(C(C)(C)C)cc1C(=O)N1CCCC(C)(C(=O)NS(=O)(=O)C2CC2)C1 (configuration not stated)	-4	·	-12	11	·	2	·	·
SMILES	Peg3 promoter	EBV LMP1 NFkB	CF NFkB block	HIF-2a block	TRPM1 prom inh	KKLEB tox	HIF-2a inh conf	HIF-1a counter	others
CC1(Oc2ccc(-n3ccnc3)cc2)CCN(Cc2cccn2-c2nccs2)C1 (configuration not stated)	9	·	15	21	·	-11	·	·
COc1cc(OC)cc(-c2cc3nc(C)c(CCC(=O)NCc4ccccc4)c(C)n3n2)c1	21	29	3	69*	30	2	79*	87*
CCOC(=O)N=S(N)(=O)c1ccccc1 (configuration not stated)	7	-3	8	-5	0	-7	·	·
Nc1ccc2oc(-c3cc(Br)ccc3Cl)nc2c1	-55	15	-26	61*	49	17	90*	50
CCC(=O)Nc1ccc(SC#N)cc1C	7	0	-11	25	5	-1	·	·
CCCS(=O)(=O)NC(=O)C1(C)CCN(C(=O)Cc2cccc(OC)c2)C1 (configuration not stated)	0	·	-20	-1	·	23	·	·
Cc1ccc(/C=N/Nc2cccc(C(=O)O)c2)s1	35	14	-18	62*	52	10	59*	-73
O=C(NCC[C@H]1CC[C@H](NS(=O)(=O)c2ccccc2F)[C@@H](CO)O1)c1ccc(F)cc1	·	·	·	1	·	·	·	·
CCC[C@H]1CN(c2ccc(Br)cc2)C(=O)[C@@H]1CC(=O)Nc1ccccc1	20	9	-14	-14	·	-5	·	·
COc1ccc(CCCN2CCC(CN3CCNC(=O)C3=O)CC2)cc1OC	4	4	-3	9	11	8	·	·
COc1ccc(NC(=O)/C(C#N)=C/c2c(C)nn(-c3ccc(F)cc3)c2Cl)cc1OC	22	-5	17	43*	-3	-3	11	54*
